The full data set covers some 8,800 targets. This sample favours those with a hit. About 0.5% of all pairs of compound and target were hits.
Tests used:
Test in all cases: log2 fold change, soluble protein after heating vs DMSO (PISA); higher = thermal stabilisation; K562 lysate, 10 uM; active = over 0.2 and 3.5 SD of the protein, either way, in both replicates (recomputed)
[1] = compound: C1=CC=C(C=C1)[C@H](COC2=CC3=C(C=C2)NC(=O)N3)NC(=O)C4=CC=CN(C4=O)CC5=CC(=C(C=C5)F)F
Procedure, shortened: (§1)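 K562 pellets were dounce-homogenised in PBS pH 7.4 with 1 mM MgCl2, and the crude extract at 1 mg/mL protein was treated with 10 μM compound for 30 min. Aliquots were heated for 3 min across 48°C-58°C, pooled, and brought to 0.5% NP-40 at 4°C; soluble protein was the supernatant after 21,000xg for 90 min. Soluble protein was quantified by TMTpro 16plex LC-MS/MS with channel sums equalised, and reported as log2 fold change in thermal stability against DMSO controls, with values from duplicates.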

[2] = compound: CC1=C(SC2=C1C(=N[C@H](C3=NN=C(N32)C)CC(=O)N)C4=CC=C(C=C4)Cl)C
Procedure, shortened: as §1

[3] = compound: CC1=C2C(=CC=C1)N=C(N(C2=O)C3=CC=CC=C3C)CN4C=NC5=C(N=CN=C54)N
Procedure, shortened: as §1

[4] = compound: Cc1sc2c(c1C)C(c1ccc(Cl)cc1)=N[C@@H](CC(=O)OC(C)(C)C)c1nnc(C)n1-2
Procedure, shortened: as §1

[5] = compound: c1ccc([C@@H]2C[C@H]2NC2CCNCC2)cc1
Procedure, shortened: as §1

Measured: log2 fold change

KIF11 (UniProt P52732)
inactive: [1] 0.008 | [2] -0.001 | [3] 0.006 | [4] -0.002 | [5] 0

MAD2L1BP isoform 3 (UniProt Q15013)
Sequence of UniProt Q15013 (Q15013 whole entry, looked up): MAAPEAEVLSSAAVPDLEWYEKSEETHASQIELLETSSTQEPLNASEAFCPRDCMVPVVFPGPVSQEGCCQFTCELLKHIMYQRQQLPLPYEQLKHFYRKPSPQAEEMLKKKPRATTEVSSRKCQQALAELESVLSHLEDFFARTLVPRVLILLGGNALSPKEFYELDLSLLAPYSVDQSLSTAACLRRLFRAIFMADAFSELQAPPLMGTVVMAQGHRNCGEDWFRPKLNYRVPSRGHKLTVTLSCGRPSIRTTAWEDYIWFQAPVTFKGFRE
inactive: [1] 0.003 | [2] 0.005 | [3] -0.013 | [4] -0.01 | [5] -0.006

LIMK2 isoform 3 (UniProt P53671)
inactive: [1] -0.022 | [2] -0.123 | [3] 0.038 | [4] 0.005 | [5] -0.132

MAT2B (UniProt Q9NZL9)
inactive: [1] -0.008 | [2] 0.014 | [3] -0.044 | [4] -0.003 | [5] -0.002

MLH1 (UniProt P40692)
inactive: [1] -0.038 | [2] -0.006 | [3] 0.006 | [4] -0.012 | [5] 0.019

MAPK9 (UniProt P45984)
inactive: [1] -0.021 | [2] 0.013 | [3] 0.045 | [4] -0.071 | [5] 0.033

L3HYPDH (UniProt Q96EM0)
Sequence of UniProt Q96EM0 (Q96EM0 whole entry, looked up): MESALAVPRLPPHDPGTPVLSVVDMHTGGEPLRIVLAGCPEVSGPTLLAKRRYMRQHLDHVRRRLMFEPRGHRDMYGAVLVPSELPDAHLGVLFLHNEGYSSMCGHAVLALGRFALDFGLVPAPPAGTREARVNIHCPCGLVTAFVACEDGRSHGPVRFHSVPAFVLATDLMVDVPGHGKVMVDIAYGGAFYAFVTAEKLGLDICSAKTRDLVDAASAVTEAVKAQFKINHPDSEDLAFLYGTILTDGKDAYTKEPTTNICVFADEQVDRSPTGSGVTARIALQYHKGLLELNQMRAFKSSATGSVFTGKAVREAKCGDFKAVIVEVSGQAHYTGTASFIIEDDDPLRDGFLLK
inactive: [1] -0.022 | [2] 0.042 | [3] 0.003 | [4] -0.014 | [5] 0.01

MAD2L2 (UniProt Q9UI95)
inactive: [1] -0.032 | [2] -0.006 | [3] -0.018 | [4] -0.085 | [5] 0.096

MBTPS1 (UniProt Q14703)
inactive: [2] 0.141 | [3] 0.079 | [4] -0.063 | [5] 0.017
active: [1] -0.317

MAPK12 (UniProt P53778)
inactive: [1] 0.029 | [2] 0.068 | [3] -0.015 | [4] -0.002 | [5] 0.307

LYAR (UniProt Q9NX58)
inactive: [1] 0.051 | [2] 0.015 | [3] -0.006 | [4] 0.031 | [5] 0.11

MED8 isoform 2 (UniProt Q96G25)
Sequence of UniProt Q96G25 (Q96G25 whole entry, looked up): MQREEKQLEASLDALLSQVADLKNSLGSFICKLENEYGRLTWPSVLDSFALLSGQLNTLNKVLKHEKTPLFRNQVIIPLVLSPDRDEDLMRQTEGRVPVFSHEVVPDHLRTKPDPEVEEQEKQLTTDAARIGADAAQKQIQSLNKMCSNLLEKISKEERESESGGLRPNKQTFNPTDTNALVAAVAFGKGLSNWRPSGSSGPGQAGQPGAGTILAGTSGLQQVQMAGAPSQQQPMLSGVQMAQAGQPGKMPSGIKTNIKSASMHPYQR
inactive: [1] -0.047 | [2] -0.033 | [3] -0.048 | [4] -0.039 | [5] 0.063

METTL7A (UniProt Q9H8H3)
Sequence of UniProt Q9H8H3 (Q9H8H3 whole entry, looked up): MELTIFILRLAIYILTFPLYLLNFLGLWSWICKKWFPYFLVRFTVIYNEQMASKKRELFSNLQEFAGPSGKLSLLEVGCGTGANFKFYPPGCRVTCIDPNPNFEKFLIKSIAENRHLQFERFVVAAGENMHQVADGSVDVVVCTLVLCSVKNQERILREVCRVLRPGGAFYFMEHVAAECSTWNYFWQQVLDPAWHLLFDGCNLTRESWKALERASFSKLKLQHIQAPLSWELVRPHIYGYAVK
inactive: [1] 0.069 | [2] -0.059 | [3] -0.078 | [4] -0.008 | [5] -0.074

MAP3K4 (UniProt Q9Y6R4)
inactive: [1] 0.012 | [2] -0.079 | [3] -0.001 | [4] -0.03 | [5] -0.008

MAP7D3 (UniProt Q8IWC1)
inactive: [1] 0.056 | [2] 0.057 | [3] -0.091 | [4] 0.015 | [5] -0.05

LIMS1 isoform 3 (UniProt P48059)
inactive: [1] -0.006 | [2] 0.006 | [3] -0.026 | [4] 0.037 | [5] -0.057

MAP2K1 (UniProt Q02750)
inactive: [1] -0.012 | [2] 0.016 | [3] -0.047 | [4] -0.048 | [5] 0.081

MPZL1 (UniProt O95297)
inactive: [1] 0.056 | [2] 0.006 | [3] -0.068 | [4] -0.042 | [5] 0.125

KLC1 isoform 6 (UniProt Q07866)
Sequence of UniProt Q07866 (Q07866 whole entry, looked up): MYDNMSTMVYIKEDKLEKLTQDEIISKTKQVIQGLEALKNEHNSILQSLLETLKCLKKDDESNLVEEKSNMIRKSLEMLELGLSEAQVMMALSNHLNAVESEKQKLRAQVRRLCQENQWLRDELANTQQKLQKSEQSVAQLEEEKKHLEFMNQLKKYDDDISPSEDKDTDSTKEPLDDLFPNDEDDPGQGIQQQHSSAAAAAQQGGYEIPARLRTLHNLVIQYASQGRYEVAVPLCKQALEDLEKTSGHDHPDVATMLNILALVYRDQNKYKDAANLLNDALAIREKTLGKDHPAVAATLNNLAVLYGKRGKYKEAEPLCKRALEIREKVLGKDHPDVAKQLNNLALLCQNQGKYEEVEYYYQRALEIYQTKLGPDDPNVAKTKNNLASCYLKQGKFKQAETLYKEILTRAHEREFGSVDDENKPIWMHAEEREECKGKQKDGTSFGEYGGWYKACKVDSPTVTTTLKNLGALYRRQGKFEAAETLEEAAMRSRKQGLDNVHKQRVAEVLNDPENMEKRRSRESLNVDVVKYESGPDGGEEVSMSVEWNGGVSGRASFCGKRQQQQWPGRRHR
inactive: [1] 0.001 | [2] 0.014 | [3] 0.027 | [4] 0.001 | [5] 0.033

KNOP1 (UniProt Q1ED39)
inactive: [1] 0.078 | [2] 0.029 | [3] 0.177 | [4] -0.162 | [5] 0.032

KNL1 (UniProt Q8NG31)
inactive: [1] 0.009 | [2] 0.003 | [3] -0.004 | [4] -0.03 | [5] -0.001

LAGE3 (UniProt Q14657)
inactive: [1] 0.067 | [2] -0.058 | [3] -0.087 | [4] -0.044 | [5] 0.018

MIF4GD isoform 3 (UniProt A9UHW6)
Sequence of UniProt A9UHW6 (A9UHW6 whole entry, looked up): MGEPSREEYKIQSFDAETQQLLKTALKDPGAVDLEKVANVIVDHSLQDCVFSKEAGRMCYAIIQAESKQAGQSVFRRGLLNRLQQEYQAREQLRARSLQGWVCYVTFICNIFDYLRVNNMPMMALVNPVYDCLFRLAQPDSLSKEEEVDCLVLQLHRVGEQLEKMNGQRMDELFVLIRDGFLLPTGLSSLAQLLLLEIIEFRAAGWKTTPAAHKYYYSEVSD
inactive: [1] -0.046 | [2] -0.033 | [3] 0.005 | [4] -0.051 | [5] -0.029

MAP2K2 (UniProt P36507)
inactive: [1] -0.04 | [2] 0.022 | [3] -0.047 | [4] -0.068 | [5] 0.064

MGAT5 (UniProt Q09328)
Sequence of UniProt Q09328 (Q09328 whole entry, looked up): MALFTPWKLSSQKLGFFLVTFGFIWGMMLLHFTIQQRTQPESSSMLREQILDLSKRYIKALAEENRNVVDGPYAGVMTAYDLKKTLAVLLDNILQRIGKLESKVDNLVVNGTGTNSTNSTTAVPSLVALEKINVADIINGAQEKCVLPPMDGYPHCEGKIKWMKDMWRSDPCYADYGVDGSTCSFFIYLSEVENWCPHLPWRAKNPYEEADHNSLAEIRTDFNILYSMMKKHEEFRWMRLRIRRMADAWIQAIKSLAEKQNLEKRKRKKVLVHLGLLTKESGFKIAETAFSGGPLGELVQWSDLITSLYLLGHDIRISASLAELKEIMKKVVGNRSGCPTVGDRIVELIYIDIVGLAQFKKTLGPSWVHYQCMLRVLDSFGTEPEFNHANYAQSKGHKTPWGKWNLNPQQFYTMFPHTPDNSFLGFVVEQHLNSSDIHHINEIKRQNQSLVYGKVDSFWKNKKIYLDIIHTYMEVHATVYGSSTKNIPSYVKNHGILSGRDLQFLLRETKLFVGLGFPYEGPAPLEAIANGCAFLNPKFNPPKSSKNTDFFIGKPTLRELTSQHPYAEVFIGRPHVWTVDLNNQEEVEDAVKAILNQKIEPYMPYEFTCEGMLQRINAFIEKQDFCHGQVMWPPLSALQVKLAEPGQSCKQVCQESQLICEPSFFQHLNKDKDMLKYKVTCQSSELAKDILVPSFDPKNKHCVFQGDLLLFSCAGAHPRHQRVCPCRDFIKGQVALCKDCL
inactive: [1] 0.088 | [2] -0.027 | [3] -0.171 | [4] 0.017 | [5] 0.083

MAPK14 (UniProt Q16539)
inactive: [1] 0.007 | [2] 0.024 | [3] 0.034 | [4] -0.04 | [5] -0.015

MBLAC2 (UniProt Q68D91)
inactive: [1] -0.011 | [2] -0.005 | [3] 0.001 | [4] 0.013 | [5] -0.033

METTL2A (UniProt Q96IZ6)
inactive: [1] 0.003 | [2] -0.004 | [3] 0.046 | [4] 0 | [5] 0.106

MLST8 (UniProt Q9BVC4)
inactive: [1] -0.038 | [2] 0.037 | [3] -0.051 | [4] 0.001 | [5] 0.011

LAMP1 (UniProt P11279)
inactive: [1] -0.006 | [2] 0.008 | [3] 0.017 | [4] -0.125 | [5] -0.299

LARS (UniProt Q9P2J5)
inactive: [1] -0.02 | [2] -0.007 | [3] 0.015 | [4] 0.04 | [5] 0.077

MACROD1 (UniProt Q9BQ69)
Sequence of UniProt Q9BQ69 (Q9BQ69 whole entry, looked up): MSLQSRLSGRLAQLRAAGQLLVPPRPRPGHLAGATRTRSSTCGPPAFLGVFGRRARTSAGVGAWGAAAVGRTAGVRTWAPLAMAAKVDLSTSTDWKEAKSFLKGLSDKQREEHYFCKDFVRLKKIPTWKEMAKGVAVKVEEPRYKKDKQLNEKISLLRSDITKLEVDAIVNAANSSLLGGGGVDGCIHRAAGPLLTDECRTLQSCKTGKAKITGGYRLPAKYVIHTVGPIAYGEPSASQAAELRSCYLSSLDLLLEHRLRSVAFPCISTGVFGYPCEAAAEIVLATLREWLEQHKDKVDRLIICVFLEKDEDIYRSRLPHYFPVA
inactive: [1] 0.048 | [2] 0.022 | [3] 0.004 | [4] 0.049 | [5] 0.075

MAP1S (UniProt Q66K74)
inactive: [1] 0.029 | [2] 0.011 | [3] 0.021 | [4] 0.019 | [5] 0.018

MED13L (UniProt Q71F56)
inactive: [1] -0.034 | [2] 0.029 | [3] 0.028 | [4] -0.095 | [5] 0.014

MRPL15 (UniProt Q9P015)
inactive: [1] -0.016 | [2] 0.04 | [3] 0.003 | [4] 0.04 | [5] -0.212

MED14 (UniProt O60244)
Sequence of UniProt O60244 (O60244 whole entry, looked up): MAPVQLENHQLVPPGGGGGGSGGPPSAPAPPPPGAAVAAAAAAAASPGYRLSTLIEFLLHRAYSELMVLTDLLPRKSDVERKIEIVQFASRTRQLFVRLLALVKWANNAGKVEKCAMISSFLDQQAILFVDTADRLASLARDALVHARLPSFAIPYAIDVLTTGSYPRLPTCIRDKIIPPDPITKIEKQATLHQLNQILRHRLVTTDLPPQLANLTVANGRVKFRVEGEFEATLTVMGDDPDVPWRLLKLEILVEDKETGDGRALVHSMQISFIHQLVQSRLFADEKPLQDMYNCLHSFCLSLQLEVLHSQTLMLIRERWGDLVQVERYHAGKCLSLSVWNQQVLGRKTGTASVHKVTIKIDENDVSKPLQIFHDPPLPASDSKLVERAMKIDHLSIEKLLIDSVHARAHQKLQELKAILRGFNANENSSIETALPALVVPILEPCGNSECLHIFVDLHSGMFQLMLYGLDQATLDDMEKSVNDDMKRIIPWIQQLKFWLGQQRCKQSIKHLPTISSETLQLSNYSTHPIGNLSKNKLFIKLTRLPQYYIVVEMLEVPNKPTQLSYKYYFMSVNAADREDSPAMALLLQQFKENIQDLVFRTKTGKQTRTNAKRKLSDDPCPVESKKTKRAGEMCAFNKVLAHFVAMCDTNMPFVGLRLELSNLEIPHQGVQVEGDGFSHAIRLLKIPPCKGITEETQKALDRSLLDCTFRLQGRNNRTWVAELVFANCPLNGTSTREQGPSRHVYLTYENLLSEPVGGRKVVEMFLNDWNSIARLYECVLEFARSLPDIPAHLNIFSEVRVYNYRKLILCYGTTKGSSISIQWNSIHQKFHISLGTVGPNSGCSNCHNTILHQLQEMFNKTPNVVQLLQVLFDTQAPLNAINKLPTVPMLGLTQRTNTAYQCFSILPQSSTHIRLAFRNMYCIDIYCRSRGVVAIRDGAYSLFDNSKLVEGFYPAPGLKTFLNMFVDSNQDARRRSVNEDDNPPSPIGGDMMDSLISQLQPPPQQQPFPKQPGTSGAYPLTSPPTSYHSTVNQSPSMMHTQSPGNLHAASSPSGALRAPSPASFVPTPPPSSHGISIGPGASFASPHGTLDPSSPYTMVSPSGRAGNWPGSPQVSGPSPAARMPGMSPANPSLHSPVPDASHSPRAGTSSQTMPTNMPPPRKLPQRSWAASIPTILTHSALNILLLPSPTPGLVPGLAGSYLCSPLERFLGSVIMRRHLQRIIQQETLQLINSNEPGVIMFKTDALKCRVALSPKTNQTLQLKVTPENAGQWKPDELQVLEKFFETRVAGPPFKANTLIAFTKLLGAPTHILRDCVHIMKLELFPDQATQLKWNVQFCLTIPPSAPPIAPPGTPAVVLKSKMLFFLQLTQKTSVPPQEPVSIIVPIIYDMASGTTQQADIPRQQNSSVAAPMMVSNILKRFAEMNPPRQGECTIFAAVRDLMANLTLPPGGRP
inactive: [1] -0.037 | [2] 0.035 | [3] 0.034 | [4] -0.029 | [5] 0

LAP3 (UniProt P28838)
inactive: [1] -0.043 | [2] 0.021 | [3] -0.139 | [4] -0.056 | [5] -0.285

LRPPRC (UniProt P42704)
inactive: [1] -0.067 | [2] 0.043 | [3] 0.049 | [4] 0.039 | [5] 0.122

MBOAT2 (UniProt Q6ZWT7)
Sequence of UniProt Q6ZWT7 (Q6ZWT7 whole entry, looked up): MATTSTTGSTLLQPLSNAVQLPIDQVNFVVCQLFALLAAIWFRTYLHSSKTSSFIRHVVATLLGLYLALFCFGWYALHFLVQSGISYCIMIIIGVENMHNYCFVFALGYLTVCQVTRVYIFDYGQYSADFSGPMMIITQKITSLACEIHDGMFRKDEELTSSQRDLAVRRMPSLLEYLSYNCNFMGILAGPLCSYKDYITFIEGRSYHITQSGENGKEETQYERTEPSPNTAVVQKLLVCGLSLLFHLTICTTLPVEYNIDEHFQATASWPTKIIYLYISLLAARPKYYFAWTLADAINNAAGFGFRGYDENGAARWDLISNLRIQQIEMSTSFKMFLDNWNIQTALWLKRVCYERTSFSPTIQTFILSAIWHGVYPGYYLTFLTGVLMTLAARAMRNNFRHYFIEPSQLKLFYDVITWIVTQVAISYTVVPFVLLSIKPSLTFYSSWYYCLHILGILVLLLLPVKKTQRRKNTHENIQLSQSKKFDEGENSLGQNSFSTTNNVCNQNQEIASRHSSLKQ
inactive: [1] -0.011 | [2] 0 | [3] 0.121 | [4] -0.022 | [5] -0.017

MED10 (UniProt Q9BTT4)
inactive: [1] 0.038 | [2] -0.033 | [3] -0.04 | [4] 0.015 | [5] -0.009

KIF15 (UniProt Q9NS87)
inactive: [1] -0.008 | [2] -0.003 | [3] 0.021 | [4] -0.02 | [5] 0.013

MRPL28 (UniProt Q13084)
inactive: [1] -0.002 | [2] -0.062 | [3] -0.026 | [4] 0.066 | [5] 0.356
